Cy5 interf NS3h: counter-screen for HCV NS3 helicase inhibitors: fluorescence interference. Cy5-dT15 DNA with NS3h; actives lie on both sides; signal over control mean, under 1 quenches. fluorescence interference ratio at 100 µM. 16,000 compounds, 6% hits. AID 720488;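 active = compound fluorescence over control fluorescence at most 0.8, a quencher, or at least a set upper limit, an enhancer; inactive = ratio between 0.8 and the set upper limit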
NS3h inh CB: blocks HCV NS3 helicase binding to DNA; NS3h Cy5-dT15 DNA binding, fluorescence polarization; 16,000 compounds, 1.6% hits; AID 687043; inhibition, % at 100 µM;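 active = inhibition above the average over every tested compound plus 3 SD, cut at about 40% in these data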
* marks the source's active call; other numbers are inactive results. Shown are actives, neighbours in structure and some others; about 7.6% of the full set was active somewhere.

SMILES | Cy5 interf NS3h | NS3h inh CB
Cc1cc(Nc2ccc(C)c(Cl)c2)n2ncnc2n1 | 0.74* | 15
COc1cc(/C=c2\sc3nc4ccccc4n3c2=O)cc(Br)c1OCc1ccccc1F | 1 | 3
O=C(NCCNc1ccc([N+](=O)[O-])cc1)c1cccc(Br)c1 | 1 | 20
O=[N+]([O-])c1ccc(Cl)cc1NCCOc1cccc2ccccc12 | 0.89 | 10
COc1cccc2c(Cl)cc(C)nc12 | 1.1 | 3
COc1cc(NC(=O)COc2cccc3ccccc23)cc(OC)c1 | 0.99 | 7
COc1cccc(NC(=O)/C(NC(=O)c2ccccc2)=C2\c3ccccc3-c3ccc([N+](=O)[O-])cc32)c1 | 1 | 5
CN1C(=O)C(=Cc2ccc(-c3ccccc3C(=O)O)o2)C(=O)N(C)C1=O | 1.1 | 39
CN(C)CC(O)CN(c1ccccc1)S(=O)(=O)c1ccc([N+](=O)[O-])cc1 (configuration not stated) | 0.79* | 0
COc1ccc(NC(=O)/C(C#N)=C/c2ccc(Cl)c(Cl)c2)cc1 | 1 | 15
COc1cc(OC)c(NC(=O)COc2ccc(F)cc2)cc1Cl | 0.93 | 6
Cc1ccc2nc(Nc3nc(C)cc(-c4ccccc4)n3)nc(C)c2c1 | 1.1 | 23
Cc1ccc(/C=N\NC(=O)/C(=C/c2ccc(N(C)C)cc2)NC(=O)c2ccccc2)c(O)c1 | 1.1 | -3
CCN(CC)c1ccc(/C=N\N2C(=O)c3ccccc3C2=O)cc1 | 1.2* | 7
Cc1cc(Cl)c2cc(C(=O)O)ccc2n1 | 0.99 | 2
COc1ccc(N(CC(=O)Nc2ccc3ccccc3c2)S(=O)(=O)c2ccc(C)cc2)c(OC)c1 | 1.1 | 10
Cc1cc(C)cc(N2C(=O)NC(=O)/C(=C\c3ccc(Cl)cc3)C2=O)c1 | 1.1 | 14
Cc1c(C(=O)O/N=C(/N)c2ccccn2)cccc1[N+](=O)[O-] | 1.1 | 3
Cc1ccc(C(=O)/C=C2\C(=O)Nc3ccccc32)cc1 | 0.95 | 15
CCC1C(=O)N=C(SCC(=O)Nc2ccccn2)NC1=O (configuration not stated) | 0.98 | -5
Cc1cc(/C=C2\C(=O)NC(=S)N(c3ccccc3)C2=O)c(C)n1-c1cccnc1 | 1.2* | 15
Cc1ccccc1NC(=O)c1c(NC(=O)C(Cl)(Cl)Cl)sc2c1CCC2 | 0.68* | 13
COC(=O)c1ccc2c(c1O)C(=O)c1ccccc1C2=O | 0.8* | -8
O=C(COc1ccccc1)C(=C(O)c1ccccc1)c1nc2ccccc2[nH]1 | 1.4* | -23
O=C(Nc1ccc(C(=O)O)cc1)/C(=C/c1cccc([N+](=O)[O-])c1)NC(=O)c1ccccc1 | 0.97 | 1
SMILES | Cy5 interf NS3h | NS3h inh CB
O=C1C=C(Nc2ccccc2)C(=O)N1c1ccccc1Cl | 1 | 11
O=C1C(=Cc2cccc(Cl)c2)C(=O)c2ccccc21 | 1 | 4
COC(=O)C1=C(C)N(C)C(C)=C(C(=O)OC)C1c1cccc(OCc2ccccc2)c1 | 1 | 1
O=C(Nc1ccc(OC(F)(F)F)cc1)c1cc2n(n1)C(C(F)(F)F)CC(c1cccs1)N2 (configuration not stated) | 0.71* | 9
O=C1OC2C=CC(Br)=CC2=CC1C(=O)N1CCSC1c1ccccc1Cl (configuration not stated) | 0.73* | 21
Cc1cc(C)cc(NC(=O)C(=O)NCCc2ccccc2)c1 | 0.93 | 21
CCOc1cc(/C=C2\SC(=S)N(C(C)C)C2=O)ccc1O | 0.89 | 14
O=C(CCc1ccccc1)NCCOc1ccccc1 | 1 | 1
COCCN=C1NS(=O)(=O)c2ccccc21 | 1 | 1
CC1CCN(C(=O)c2ccc(I)cc2)CC1 | 0.99 | 5
CC(=O)Nc1ccc(Oc2ccc(C(=O)O)c(C(=O)O)c2)cc1 | 1 | 1
Cc1ccc(NC(=O)c2cccc(N3C(=O)C4C5c6ccccc6C(c6ccccc65)C4C3=O)c2)cc1Cl (configuration not stated) | 1 | 17
COC(=O)c1ccc(C(=O)OC)c(NC(=O)Cc2ccccc2[N+](=O)[O-])c1 | 0.78* | 10
Cc1ccc(NS(=O)(=O)c2ccc(C)c([N+](=O)[O-])c2)cc1 | 0.86 | 19
CCCCCNC(=O)c1ccc(C(=O)NCCCCC)cc1 | 0.99 | 4
COc1cc(/C=C2\C(=O)NN(c3ccccc3)C2=O)cc(Br)c1OCC(=O)O | 1.1 | 29
CCOc1ccc(C(=O)N2CC(C)OC(C)C2)cc1OCC (configuration not stated) | 1.1 | -2
Cc1cc(C)c(-n2c(O)c(C=C3C=Nc4ccccc43)c(=O)[nH]c2=O)c(C)c1 | 1 | 3
COc1ccc(/C(N)=N\OC(=O)c2ccc(Cl)cc2)cc1 | 0.98 | -4
O=C1C2CCCCC2C(=O)N1c1nc2ccccc2s1 (configuration not stated) | 0.85 | -6
COc1ccc(N(CC(=O)Nc2ccc(Br)cc2)S(=O)(=O)c2ccc(OC)c(OC)c2)cc1 | 0.7* | 10
O=C(Nc1ccc(Br)cc1)C1CCCN1C(=O)OCc1ccccc1 (configuration not stated) | 0.95 | 12
O=[N+]([O-])c1ccc2c(c1)S(=O)(=O)N=C2Nc1cccc(Cl)c1 | 0.73* | -10
O=C(O)C1C2C=CC(C3CC23)C1C(=O)Nc1ccc(F)cc1 (configuration not stated) | 0.69* | -12
CC(C)(C)CC(C)(C)NC(=O)c1ccc2nccnc2c1 | 0.61* | 4
SMILES | Cy5 interf NS3h | NS3h inh CB
CCCc1c(C)c2c(OCC(=O)O)cc(OCC(=O)O)cc2oc1=O | 0.76* | 13
COc1ccc(Br)cc1CN1CCN(S(C)(=O)=O)CC1 | 0.67* | 8
COc1ccccc1C=C1C(=O)c2ccccc2C1=O | 0.99 | 26
CCOC(=O)COc1ccc2oc(C)c(C(=O)OC(C)C)c2c1 | 0.86 | 14
Cc1ccc(/C=C2/NC(=S)NC2=O)s1 | 1.1 | 20
Cc1[nH]c2ccccc2c1/C=N\Nc1ccc([N+](=O)[O-])cc1 | 0.97 | 31
CC(C)CCNS(=O)(=O)c1ccc(Cl)cc1 | 1 | 0
CCOC(=O)c1c(-c2ccccc2)oc2ccc(OCC(=O)C(C)(C)C)cc12 | 0.82 | 12
CC1CC(O)N(c2ccccc2)C(=S)N1 (configuration not stated) | 0.77* | 17
O=C(COc1cccc2ccccc12)NCc1cccnc1 | 0.74* | 17
COc1ccc(C(=O)c2ccccc2)c(OC)c1 | 0.91 | -6
O=C1NC(=Nc2ccc(Br)cc2)S/C1=C\c1ccc(O)cc1 | 1 | -4
CC(Oc1ccc(Cl)cc1Cl)C(=O)NCCN(C)C (configuration not stated) | 0.71* | 4
CCc1ccc(S(=O)(=O)Nc2cc3c(C(=O)O)c(C)oc3c3ccccc23)cc1 | 0.72* | -18
CCOC(=O)c1nc2nc(-c3cccs3)cc(C(F)(F)F)n2n1 | 0.75* | 8
O=c1[nH]c(=O)n(-c2cccc(C(F)(F)F)c2)c(O)c1C=C1C=CC=N1 | 0.97 | 27

High-throughput results (PubChem)
